Laboratory results taken from PubChem BioAssay AID1477 (National Center for Advancing Translational Sciences (NCATS), 2009).
In all, about 230,000 compounds went through this assay and fewer than 10 were called active. About 3% were inconclusive and are not listed. Calls follow the shape of the dose curve; as a rule, active = well fitted curve in the direction sought with a large enough effect; inconclusive = small, poorly fitted or top-dose-only effect, or effect the other way, or another doubt; inactive = no such curve, though single readings can be large or run the other way. Not all results are given here. Bridge positions count the residues as written; N and C are the ends. Peptide text beside a SMILES is read from it.

These compounds were tested against Runt-related transcription factor 1 (Homo sapiens) + Core-binding factor subunit beta (Homo sapiens) (UniProt Q01196+Q13951) (assay: qHTS Assay for Compounds Blocking the Interaction Between CBF-beta and RUNX1 for the Treatment of Acute Myeloid Leukemia). Settings: AlphaScreen CBFb-His/RUNX1-biotin binding, biochemical; series mostly up to 59.8 µM; activity, negative = inhibition: at the top concentration.
Description: NIH Chemical Genomics Center [NCGC]
NIH Molecular Libraries Probe Production centers Network [MLPCN]
Assay Submitter (PI): Paul Liu
Core Binding Factor (CBF) abnormalities are associated with 20-25% of all acute myeloid leukemias (AML), of which 5-10% are further sub classified as acute myelomonocytic leukemia with eosinophilia, also known as M4Eo in the FAB classification scheme. This subtype of leukemia is usually associated with chromosome 16 inversion (p13:q22). Chromosome 16 inversion results in formation of the fusion oncogene CBFB-MYH11, which encodes the fusion protein CBF-beta-SMMHC.
It has been hypothesized that the interference of CBF-beta and RUNX1 binding could have therapeutic implications for patients with CBF mediated leukemias. We developed a CBF-beta and RUNX1 binding assay in AlphaScreenTM format and optimized it for high throughput screening to search for inhibitors. The goal of this project is to screen MLPCN's compound collection (MLSMR) for identifying the inhibitors of the interaction between CBF-beta and RUNX1 proteins as research probes. If these probes work well in the animal models, the ultimate goal of this project is to development a new drug treatment for this disease.
This assay can not be used to assess how apparent inhibitors interfere with protein binding, and whether inhibitors specifically bind to either protein. Disruption of this protein-protein interaction, through any mechanism, is the intended target activity.
NCGC Assay Protocol Summary:
Step, Parameter, Description
(1) Reagent, 3 uL CBFb-His/RUNX1-biotin mix incubated together for 20 minutes at room temperature (30 nM each)
(2) Compound or control, 23 nL compound stock solution
(3) Incubation, 15 minutes at Room temperature
(4) Reagent, 1 uL 50 ng each of beads (Nickel beads and streptavidin beads)
(5) Incubation, 90 minutes at Room temperature
(6) Detection, Excitation=365 nm Emission=440 nm, Envision reader in AlphaScreenTM mode
Keywords: MLSMR, MLPCN, NIH Roadmap, qHTS, NCGC, Core binding factor, CBF, CBF-beta, Acute myeloid leukemia
Also: % of control where 0% means no effect.

Chain of Runt-related transcription factor 1 (Homo sapiens) + Core-binding factor subunit beta (Homo sapiens) (Q01196 whole entry, looked up): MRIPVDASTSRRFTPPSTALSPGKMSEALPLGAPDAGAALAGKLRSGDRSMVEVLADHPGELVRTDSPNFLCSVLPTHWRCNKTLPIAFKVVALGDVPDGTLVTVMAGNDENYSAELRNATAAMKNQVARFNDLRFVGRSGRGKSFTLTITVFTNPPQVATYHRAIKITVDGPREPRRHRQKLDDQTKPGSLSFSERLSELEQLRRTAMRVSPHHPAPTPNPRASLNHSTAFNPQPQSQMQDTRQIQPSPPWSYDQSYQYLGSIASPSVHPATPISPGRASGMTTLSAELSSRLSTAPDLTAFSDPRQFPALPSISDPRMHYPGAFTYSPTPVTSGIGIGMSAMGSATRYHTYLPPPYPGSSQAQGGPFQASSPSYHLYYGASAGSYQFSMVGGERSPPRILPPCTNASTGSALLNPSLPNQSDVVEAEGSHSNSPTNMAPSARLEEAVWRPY
Chain of Runt-related transcription factor 1 (Homo sapiens) + Core-binding factor subunit beta (Homo sapiens) (Q13951 whole entry, looked up): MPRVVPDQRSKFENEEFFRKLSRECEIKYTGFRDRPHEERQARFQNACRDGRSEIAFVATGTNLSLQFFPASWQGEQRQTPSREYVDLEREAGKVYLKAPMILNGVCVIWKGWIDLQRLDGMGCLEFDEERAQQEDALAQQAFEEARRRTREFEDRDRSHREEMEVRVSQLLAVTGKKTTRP

Row | Structure (SMILES) | activity, negative = inhibition
1 | CC[C@H](C)[C@H](NC(=O)[C@H](CCCNC(=N)N)NC(=O)[C@H](CCCNC(=N)N)NC(=O)[C@H](CC(C)C)NC(=O)[C@H](Cc1ccccc1)NC(=O)CNC(=O)CNC(=O)[C@@H](N)Cc1ccc(O)cc1)C(=O)N[C@@H](CCCNC(=N)N)C(=O)N1CCC[C@H]1C(=O)N[C@@H](CCCCN)C(=O)N[C@@H](CC(C)C)C(=O)N[C@@H](CCCCN)C(=O)N[C@@H](Cc1c[nH]c2ccccc12)C(=O)N[C@@H](CC(=O)O)C(=O)N[C@@H](CC(N)=O)C(=O)N[C@@H](CCC(N)=O)C(=O)O | 4.96% (inactive)
2 | COC(=O)c1ccccc1N=Nc1c(C)[nH][nH]c1=O | -0.539% (inactive)
3 | O=C(NCc1ccccc1)C1=C[C@@H](C2CCCCC2)C[C@@H](OCc2ccc(CO)cc2)O1 | 0.0499% (inactive)
4 | COc1ccc(N(CC(=O)NC2CCCCC2)C(=O)CNC(=O)c2ccco2)c(OC)c1 | 7.33% (inactive)
5 | CSc1ccccc1N1CCN(CCCCCC(=O)NC2CCCc3ccccc32)CC1 (centres undefined) | -9.84% (inactive)
6 | CC1=C2[C@@H](O)[C@H]([C@@H](C)C(=O)NCCC(C)C)CC[C@@]2(C)C=CC1=O | 13.2% (inactive)
7 | Cc1cccn2c(CN(C)C3CCCc4ccccc43)c(C(=O)N3CCOCC3)nc12 (centres undefined) | -1.32% (inactive)
8 | COc1ccc(-c2ccc(C3C4C=CCCC4(C)C(=O)N3Cc3ccccc3)c(F)c2)cc1OC (centres undefined) | -5.3% (inactive)
9 | CCCOC(=O)c1c(NC(=O)c2cnn3c2NC(c2ccccc2)CC3C(F)(F)F)sc2c1CCCC2 (centres undefined) | -2.79% (inactive)
10 | COc1ccc(OC)c(C2C3=C(N=c4s/c(=C\c5cccc(O)c5)c(=O)n42)c2ccccc2CC3)c1 (centres undefined) | -16.4% (inactive)
11 | Cc1cc(-c2nnc(CCC(=O)NC(c3ccccc3)c3ccccc3)o2)no1 | 10.9% (inactive)
12 | CCCN1CCC(=O)N(C(CSc2ccc(OC)cc2)Cc2ccccc2)CC1 (centres undefined) | 8.03% (inactive)
13 | Cc1noc(C)c1-c1ccc2ncnc(NC(C)c3ccco3)c2c1 (centres undefined) | -22.2% (inactive)
14 | O=C(CNC1CCCCC1)NCC1(c2ccccc2)CCCC1 | 6.6% (inactive)
15 | Nc1nc(NC(=O)/C=C/c2ccc(F)cc2)nn1-c1ccccc1 | -1.51% (inactive)
16 | CC(Nc1nc(N2CCOCC2)nc2ccccc12)c1ccccc1 (centres undefined) | 19.1% (inactive)
17 | COc1ccc(C2=Nn3c(nnc3-c3ccccc3O)SC2)cc1 | -4% (inactive)
18 | O=C(O)C1CC=CC2CCN(C3CCCCC3)C(=O)C21 (centres undefined) | 18.6% (inactive)
19 | Cc1ccc(CN(Cc2cccnc2)C(=S)Nc2cc(Cl)ccc2C)cc1 | 10.9% (inactive)
20 | O=C(NCc1ccccn1)[C@]1(C(F)(F)F)C[C@H](CCc2ccccc2)CCCO1 | -3.84% (inactive)
21 | Cc1ccc(SCC(CC(C)C)N2CCN(CCc3ccccc3)CCC2=O)cc1 (centres undefined) | 13.6% (inactive)
22 | O=C(CC1NCCc2ccccc21)Nc1cccc(Cl)c1 (centres undefined) | -6.51% (inactive)

Row | Structure (SMILES) | activity, negative = inhibition
23 | CCOC(=O)c1ccccc1N1C(=O)C2Sc3[nH]c(=O)sc3C(/C=C/c3ccccc3)C2C1=O (centres undefined) | -3.6% (inactive)
24 | CCOC(=O)c1cc2c(=O)[nH]c(C(Cl)(Cl)Cl)nc2o1 | 7% (inactive)
25 | C[C@@H](O)[C@@H]1NC(=O)[C@H](CCCCN)NC(=O)[C@H](Cc2c[nH]c3ccccc23)NC(=O)[C@H](Cc2ccccc2)NC(=O)[C@H](Cc2ccccc2)NC(=O)[C@H](CC(N)=O)NC(=O)[C@H](CCCCN)NC(=O)[C@@H](NC(=O)[C@@H]2CCCN2)CSSC[C@@H](C(=O)N[C@@H](CCCCN)C(=O)O)NC(=O)[C@H](CO)NC(=O)[C@H](CO)NC(=O)[C@H](Cc2ccccc2)NC1=O (H-PCKNFFWKTFSSCK-OH; disulfide 2-13) | 10.5% (inactive)
26 | O=C1C2C(c3ccccc3)CC=CC2C(c2ccoc2)N1Cc1ccccc1 (centres undefined) | 14.2% (inactive)
27 | COCCCn1c(SCc2cccc(OC)c2)nc2cc(OC)c(OC)cc2c1=N | -7.59% (inactive)
28 | C=C1/C(=C\C=C2\CCCC3(C)C2CCC3C(C)/C=C/C(O)C2CC2)CC(O)CC1O (centres undefined) | 13.2% (inactive)
29 | CCOC(=O)C(C)Oc1cccc2c(=O)n(CC(=O)NCCc3ccc(OC)c(OC)c3)ccc12 (centres undefined) | 2.24% [at 2.36 µM] (inactive)
30 | COc1ccc(C(=O)C2CCCN(Cc3cccn3-c3ccccn3)C2)c(C)c1 (centres undefined) | -4.12% (inactive)
31 | ONC(=Nc1ccc(Cl)cc1)c1ccccc1Cl | 16.1% (inactive)
32 | COc1cc(CN2CCN(Cc3ccc(C)cc3)CC2)c([N+](=O)[O-])cc1OC | -8.19% (inactive)
33 | C=C/C1=C/Cc2ccccc2[C@H](C[N+](=O)[O-])C(C(=O)OC)(C(=O)OC)C1 | -6.91% (inactive)
34 | COC(=O)c1c(NC(=O)CN2C(=O)NC(CCc3ccccc3)C2=O)sc2c1CCCCC2 (centres undefined) | -2.03% (inactive)
35 | CC(C)(C)NCCCOc1ccc(Cl)cc1C(C)(C)C | -23.8% (inactive)
36 | CCCNC(=O)OC[C@H]1O[C@H](CCO/N=C/[C@@H](NS(=O)(=O)c2ccc(C)cc2)[C@H](C)/C=C/CC(=O)OC)C=C[C@@H]1Oc1ccc(OC)cc1 | -0.295% [at 2.36 µM] (inactive)
37 | C/C=C/c1ccc(OCCCCN2CCC(C)CC2)c(OC)c1 | 5.81% (inactive)
38 | Cc1cccc(N2CCC(NCc3c(C(=O)N4CCCCC4)nc4c(C)cccn34)CC2)c1 | 5.52% (inactive)
39 | CC1(C)CC(CNCCC(c2ccc(F)cc2)c2ccco2)CCO1 (centres undefined) | 18% (inactive)
40 | Fc1ccc(Cl)cc1-c1nc(Nc2ccncc2)c2nccnc2n1 | 14.3% (inactive)
41 | CCOc1ccc2sc(NS(=O)(=O)c3ccc(N)cc3)nc2c1 | 5.42% (inactive)
42 | CCc1ccc(CN(C)C(=O)CCc2nnc(-c3ccc(-c4ccccc4)cc3)o2)nc1 | 0.367% (inactive)
43 | CCOC(=O)C1(CCOc2ccccc2)CCN(C(=O)c2cncs2)CC1 | 15.7% (inactive)
44 | COc1ccc(C(CC(=O)N2CCN(c3ccccc3)CC2)c2c(O)cc(OC)cc2OC)cc1 (centres undefined) | inactive
